Shown are actives, neighbours in structure and some others; about 11% of the full set was active somewhere.
3T3 cytotox: cytotoxic compounds in NIH 3T3 cells; NIH 3T3 viability, CellTiter-Glo ATP luminescence, 48-72 h; Potency, µM (series often up to 96.7 µM), actives largely listed as inhibitors; 4.3% of 94,000 active; AID 1345082; also: nearly all actives have a fitted effect of over 55% in size
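Cytotoxicity was measured by CellTiter-Glo ATP luminescence after 48 or 72 h compound exposure at 37 °C. Mouse NIH 3T3 fibroblasts were seeded at 400 cells/well and dosed by 23 nL pin transfer.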
hNpr1 antagonist: blocks ANP-stimulated signaling of human Npr1 receptor. 1.6% of 76,000 active. P16066. Potency, µM (titrated, usually from 46.3 µM), hits mostly inhibitors. HEK293 hNpr1 GloSensor cGMP, ANP-stimulated luminescence. AID 1347048; calls by dose curve; also: nearly all actives have a fitted effect of over 60% in size
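Compound pre-incubated 30 min at room temperature on GloSensor-loaded HEK293 cells stably carrying hNpr1 and the pGS-40F cGMP biosensor. Stimulation uses hNppA at 0.1 nM final; luminescence is taken at baseline and 20 min post-agonist.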
FLuc inh: Photinus pyralis luciferase inhibition. P08659. purified P. pyralis luciferase, luminescence, biochemical. Potency, µM (series often up to 115 µM), actives largely listed as inhibitors. 2.5% of 76,000 active. AID 1347043; also: nearly all actives have a fitted effect of over 65% in size
Target sequence (P08659 whole entry, looked up): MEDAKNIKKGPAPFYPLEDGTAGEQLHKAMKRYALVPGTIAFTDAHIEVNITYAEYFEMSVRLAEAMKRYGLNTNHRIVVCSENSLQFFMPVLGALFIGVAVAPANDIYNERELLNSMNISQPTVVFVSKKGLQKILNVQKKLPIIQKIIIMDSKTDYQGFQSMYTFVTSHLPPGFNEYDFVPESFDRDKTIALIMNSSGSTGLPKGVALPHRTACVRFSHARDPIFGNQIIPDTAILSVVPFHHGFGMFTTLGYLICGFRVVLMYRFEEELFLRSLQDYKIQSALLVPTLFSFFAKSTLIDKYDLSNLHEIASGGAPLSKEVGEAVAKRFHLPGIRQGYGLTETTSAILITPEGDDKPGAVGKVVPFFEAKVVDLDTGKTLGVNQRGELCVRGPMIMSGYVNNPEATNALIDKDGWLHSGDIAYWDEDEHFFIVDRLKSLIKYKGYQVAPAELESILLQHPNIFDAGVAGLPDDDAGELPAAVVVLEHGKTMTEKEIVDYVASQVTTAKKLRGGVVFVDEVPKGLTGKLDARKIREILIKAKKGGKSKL
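Luminescence read by CCD imager after adding enzyme (10nM final) to wells holding compound, titrated in qHTS. Substrates 10uM each D-luciferin and ATP; buffer 50mM Tris acetate pH 7.5, 10mM Mg acetate, Tween-20, BSA.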
HEK cytotox: kills HEK 293 cells | HEK 293 viability, ATP luminescence (CellTiter-Glo), 48-72 h | 6.6% of 94,000 active | Potency, µM (series often up to 115 µM), most hits filed as inhibitors; also: nearly all actives have a fitted effect of over 60% in size
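HEK 293 cells at 250 cells/well were exposed to compounds by pintool transfer for 48 or 72 hr at 37 degree Celsius, 5% CO2. Viability was read as ATP-coupled luminescence with CellTiter-Glo after 10 min at room temperature.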
Hits are given with their value; - = inactive; ? = inconclusive; . = not tested or not shown; ! = repeats disagree. Unless noted, calls follow the shape of the dose curve; as a rule, active = well fitted curve in the direction sought with a large enough effect; inconclusive = small, poorly fitted or top-dose-only effect, or another doubt; inactive = no such curve, though single readings can be large; an effect the other way counts as inactive or inconclusive.

SMILES | 3T3 cytotox | hNpr1 antagonist | FLuc inh | HEK cytotox
CC1=C[C@@H](CNC(=O)COCC(=O)O)[C@H](C(C)C)C[C@H]1Cc1nc2c(C)cccc2[nH]1 | - | - | - | -
O=c1c2nc(-c3ccc4c(c3)OCO4)ccc2ncn1-c1ccc(F)cc1F | ? | - | - | -
CCOc1cc(=O)n2c(c1C(=O)Nc1ccc3c(c1)OCO3)CCCC2 | ? | - | 40µM | ?
C=CCOCC(O)CN1CCC(=O)N(Cc2ccco2)Cc2c1ccc(OC)c2OCC=C (stereo not drawn) | - | . | . | ?
O=c1cc(N2CCOCC2)oc2c(NCc3cnccn3)nccc12 | 100µM | - | - | -
O=C1CC(c2ccccc2)N(Cc2ccncc2)CCCN(C(=O)NCc2ccc(F)cc2)CCN1 (stereo not drawn) | - | - | - | -
CCn1cc(CN(C)C(=O)c2cc(-c3ccc(OC)cc3)cn2CC)c(C)n1 | ? | ? | 39.8µM | 35.5µM
COc1cccc(C(=O)N2CCC3(CC2)CC(Cc2ccccc2)=NO3)c1 | - | - | - | -
Cc1noc(C)c1-c1cc2c(cc(C)n2C)c(-c2cccc([S+](C)(=O)[O-])c2)n1 | 14.1µM | - | - | ?
O=C(c1cccc(C(F)(F)F)c1)N1CCC(c2n[nH]c(=O)n2Cc2ccc(F)cc2)CC1 | ? | - | - | -
COCC1CN(C)CC12CCN(C(=O)Cc1ccc(OC)cc1)CC2 (stereo not drawn) | - | - | - | ?
CCCn1c(C)cnc1CC1CCN(C(=O)CCC2CCCC2)C1 (stereo not drawn) | - | . | . | -
Cc1noc(C)c1-c1cnc2[nH]cc(CC(N)=O)c2c1 | 10µM | - | - | ?
COCC1CN(Cc2cccc(C(F)(F)F)c2)CC12CCNCC2 (stereo not drawn) | ? | - | - | 89.1µM
CNC(=O)c1cc(C2CC2)nc2onc(C3CCCN3C(=O)c3ccccc3F)c12 (stereo not drawn) | - | . | . | -
O=C(Cn1cccc1-c1nc(-c2ccc3c(c2)OCO3)no1)N1CCCc2ccccc21 | - | - | - | ?
O=C(NCc1ccccc1)C1CCCN(c2nccc(Nc3ccccc3F)n2)C1 (stereo not drawn) | 32µM | . | . | 18µM
O=C(C1CC1)N1CCCC(c2nn(-c3ccc(F)cc3)c(=O)[nH]2)C1 (stereo not drawn) | - | - | - | ?
COc1ccc(C(=O)N2CCC[C@H](n3c(=O)n(C)c4cccnc43)C2)cn1 | - | . | . | -
O=C(c1ccccc1F)N1CCn2c(nnc2C2CCNCC2)C1 | 28.2µM | . | . | -
CC(C)c1ccc(CNC(=O)c2cc3n(n2)CC(c2ccc(Cl)cc2)OC3)cc1 (stereo not drawn) | 28µM | - | - | 32µM
Fc1ccc(-c2cnc3n2C[C@H](CNC2CCOCC2)OC3)cc1 | ? | - | - | -
CN(C)CC1(O)CCC2(CCN(C(=O)Cn3c(=O)oc4ccccc43)CC2)CC1 | - | - | - | -
CN1CCC2(C1)CN(CC1CCOCC1)c1ccc(C(=O)NCCCO)cc12 (stereo not drawn) | 89.1µM | - | - | ?
Fc1ccc2nc(CO[C@H]3CN(Cc4cnc5ccccc5c4)C[C@H]3F)[nH]c2c1 | ? | ? | - | 71µM
SMILES | 3T3 cytotox | hNpr1 antagonist | FLuc inh | HEK cytotox
COc1ncccc1-c1cnc2n[nH]c(-c3ccccc3)c2n1 | 50µM | - | - | 71µM
O=C1NC2(CCN(C(=O)c3cccnc3)CC2)Oc2ccccc21 | - | - | - | -
CCc1ccc(S(=O)(=O)c2nnn3c2nc(NCc2ccc(F)cc2)c2ccccc23)cc1 | ? | . | . | -
CC(=O)N1CCC(N2CC[C@@H](CO)N(C)c3nc(C)ccc3C2)CC1 | 45µM | - | - | 79µM
CC1=C[C@@H](CNC(=O)C2CC2)[C@H](C(C)C)C[C@H]1Cc1nnc(-c2ccccc2F)o1 | 100µM | - | - | 63.1µM
CCc1ccc(NC(=O)c2cc3n(n2)CC(c2ccc4c(c2)OCO4)OC3)cc1 (stereo not drawn) | ? | 11µM | ? | 32µM
COCCn1c(C)cnc1CCNC(=O)NCCc1ccccc1 | - | - | - | -
CN(Cc1cccnc1)C1CN(C(=O)c2cnn(C)c2)C1 | - | - | 28µM | -

High-throughput results from PubChem BioAssay.
